Screening data deposited in PubChem BioAssay by National Center for Advancing Translational Sciences (NCATS).
Pf growth 96h = Primary qHTS for delayed death inhibitors of the malarial parasite plastid, 96 hour incubation; 320,000 tested, 6.9% active; AID 504834, 2011; Potency, µM (top dose mostly 28.7 µM), inactives show top-dose activity change, negative = inhibition, actives largely listed as inhibitors; P. falciparum luciferase reporter growth, 96 h; note: potency is the fitted concentration of half-maximal effect; % is set by controls: 0 for no effect and ±100 for the full control effect
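Readout is luminescence from an integrated firefly luciferase in P. falciparum. Red cells, 2% hematocrit and 0.05% parasitemia final, were cultured with compound through two parasite generations (96 hours) at 37 C, 5% CO2.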
AMA1-RON2 inh = qHTS for Inhibitors of AMA1-RON; Towards Development of Antimalarial Drug Lead: Primary Screen; AID 720542, 2013; Potency, µM (series often up to 58.2 µM), for inactives: top-dose activity change, negative = inhibition, most hits filed as inhibitors; AlphaScreen AMA1-biotinylated RON2 peptide binding; 360,000 tested, 0.2% active;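 note: potency is the fitted concentration of half-maximal effect; 0% = vehicle wells and -100% = peptide control; nearly all actives have a fitted effect of over 45% in size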
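AMA1 (3D7) with his tag at 25 nM final met compounds first, then biotinylated RON2 peptide at 25 nM; detection used donor plus acceptor beads, 10 µg/mL apiece, read by AlphaScreen after 30 min at room temperature.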
Sm TGR inh = qHTS Assay for the Inhibitors of Schistosoma Mansoni Peroxiredoxins; Schistosoma mansoni thioredoxin glutathione reductase (TGR), Q962Y6; purified TGR, DTNB reduction, TNB absorbance 405 nm; Potency, µM (top dose mostly 114 µM), inactives show top-dose activity change, negative = inhibition, usual class: inhibitors; 360,000 tested, 3% active; AID 485364, 2010; note: potency is the fitted concentration of half-maximal effect; % is set by controls: 0 for no effect and ±100 for the full control effect; nearly all actives have a fitted effect of over 60% in size
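Kinetic colorimetric format: TGR-catalysed, NADPH-driven DTNB reduction monitored via TNB absorbance. Enzyme dispensed at 20 nM; compound exposure 15 min at room temperature before reaction start.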
NS1 function inh = qHTS Assay for Inhibitors of Influenza NS1 Protein Function; 270,000 tested, 0.4% active; Potency, µM (highest dose often 46.1 µM), without a hit: at the highest dose activity, positive = more growth; calls by dose curve; note: potency is the fitted concentration of half-maximal effect; actives are rising curves; nearly all actives have a fitted effect of over 50% in size
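In this qHTS, NS1 from influenza A is expressed in budding yeast, where it slows growth. Cells are switched from glucose to 2% galactose medium (pH 6.0, -URA), treated with compound, and growth recovery is read at OD600.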
Pf growth 48h = Primary qHTS for delayed death inhibitors of the malarial parasite plastid, 48 hour incubation; P. falciparum luciferase growth in erythrocytes, 48 h; Potency, µM (doses to about 28.7 µM), inactives show at the highest dose activity change, negative = inhibition, actives largely listed as inhibitors; 310,000 tested, 5.9% active; AID 504832, 2011; note: potency is the fitted concentration of half-maximal effect; % is set by controls: 0 for no effect and ±100 for the full control effect
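Erythrocytes infected with P. falciparum carrying an integrated firefly luciferase reporter (2% hematocrit, 0.1% parasitemia final) were exposed to compounds in RPMI 1640 with 0.5% Albumax at 37 C, 5% CO2. Growth inhibition was scored as reduced luminescence.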
NS1 inh valid = Assay for Inhibitors of Influenza NS1 Protein Function: Hit Validation | shares compounds with NS1 function inh | 1,400 tested, under 10 active | influenza NS1 function cell assay, 15-point titration | activity change, negative = inhibition, % at 32.9 µM; calls by dose curve; note: 0% is about no effect
Flu PR8 replic = Assay for Inhibitors of Influenza NS1 Protein Function: Influenza virus replication assay in MDCK cells infected with virus A/PR/8/34; shares compounds with NS1 function inh; MDCK infected influenza A/PR/8/34, virus titer TCID50; active compounds read low; virus titer (log TCID50), log10 TCID50 at 5 µM; 95 tested, 30% active; AID 504647, 2011; call rule not given here
Numbers without * were called inactive; ? = inconclusive; / = no result shown; [ ] = remark or other dose. Shown are actives, neighbours in structure and some others; about 11% of the full set was active somewhere. Unless noted, calls come from the whole dose curve; as a rule, active = well fitted curve in the direction sought with a large enough effect; inconclusive = small, poorly fitted or top-dose-only effect, or another doubt; inactive = no such curve, though single readings can be large; an effect the other way counts as inactive or inconclusive.

SMILES	Pf growth 96h	AMA1-RON2 inh	Sm TGR inh	NS1 function inh	Pf growth 48h	NS1 inh valid	others
Cc1c(Cl)cccc1NC(=S)NCCc1ccccn1	?	6.1%	0.8%	1.8%	-4.7%	/
COC(=O)c1cc(C(=O)OC)cc(N2C(=O)CC(NNC(=O)c3ccc(C)cc3)C2=O)c1 (stereo not given)	?	12.2%	-2.7%	7.08µM*	-3.2%	12.3
COc1ccc(N2CC(NC(=O)C3CCCC3)CC2=O)cc1 (stereo not given)	/	/	4.7%	/	/	/
CC(C)c1ccccc1-n1c(SCC(=O)N2CCc3ccccc3C2)nc2ccccc2c1=O	5.86µM*	-5.2%	-10.6%	22.4µM*	1.47µM*	-7.2
CCc1nc(SCC(=O)Nc2cccc3ccccc23)[nH]c(=O)c1C	-13.6%	-2.7%	-17.9%	10.1%	0.1%	/
Cn1nnnc1SCC(=O)N(C1CCCCC1)C1CCS(=O)(=O)C1 (stereo not given)	-16.4%	0.0%	-1.4%	/	24.8%	/
N#Cc1cccc(NC(=O)c2cc(C3CCCCN3C(=O)c3ccccn3)on2)c1 (stereo not given)	/	-0.1%	/	/	/	/
O=C(O)CCC(=O)N1CCc2cc(S(=O)(=O)NC3CCCc4ccccc43)ccc21 (stereo not given)	?	2.0%	-11.8%	3.55µM*	?	20.0
NC(=S)N/N=C1\CC(c2ccc3c(c2)OCCCO3)Oc2ccc(F)cc21 (stereo not given)	?	6.8%	9.6%	2µM*	?	0.8
N#C/C(=C\c1cn(CCOc2ccccc2)c2ccccc12)C(=O)NCc1ccco1	3.7%	26.8%	28.9%	?	?	-15.0
CCCCN(CC)CCCNC(=O)c1cc2cc3ccc(C)cc3nc2o1	-2.4%	17.5%	-21.3%	1.8%	11.5%[0.00184 µM]	/
CCOC(=O)c1ccc(C(=O)OCC)c(NC(=S)Nc2ccc([N+](=O)[O-])cc2OC)c1	2.94µM*	32.3%[11.6 µM]	-14.7%	5.01µM*	33.8%	?
Cc1ccc(C)n1NC(=O)c1ccc(O)cc1	10.8%	-6.2%	-12.4%	11.2µM*	/	18.3
CCOc1ccc(/C(O)=C2/C(=O)C(=O)N(c3ncccn3)C2c2ccccc2)cc1 (stereo not given)	-4.6%	-2.4%	11.9%	2µM*	22.3%	-11.6
Cn1cnnc1SCC(=O)N1N=C2/C(=C/c3ccco3)CCCC2C1c1ccco1 (stereo not given)	10.4µM*	-8.9%	44.7µM*	3.55µM*	?	2.1
CCn1c(SCC(=O)O)nnc1-c1cc2c(C)nn(-c3ccccc3)c2s1	7.5%	-1.0%	5.6%	?	13.2%	8.0
Cc1ccc(Cn2c(SCC(=O)N3CC(=O)Nc4ccccc43)nc3ccccc3c2=O)cc1	13.1µM*	10.4%	-2.6%	12.6µM*	?	5.8
Cc1nc(-c2ccc(Cl)cc2)sc1C1(C)CC(c2c(Cl)cccc2Cl)=NO1 (stereo not given)	52.5%	-1.7%	24.0%	10µM*	82.1%	18.4
COc1ccccc1C(=O)Nc1cc2c(cc1N1CCCCC1)n(C)c(=O)n2C	/	/	4.9%	/	/	/
Cc1ccc(/C=N/NC(=O)Cc2cccn2C)s1	-24.9%	-0.6%	-23.2%	2.82µM*	90.0%	11.4
COc1cccc2[nH]c(=O)c(-c3ccccc3)cc12	133.4%	-12.7%	0.0%	-33.7%	-8.1%[0.00184 µM]	/
CCCOc1ccc(/C(O)=C2/C(=O)C(=O)N(c3cc(C)on3)C2c2ccc(C(=O)OC)cc2)cc1 (stereo not given)	9.1%	-2.5%	-4.5%	10µM*	2.7%	-8.6
Cc1cc(C)n(-c2cc(N3CCN(S(=O)(=O)c4ccc(Br)cc4)CC3)ccc2[N+](=O)[O-])n1	?	-20.6%	4.2%	?	?	/
Cc1noc(/C=C/N(C)C)c1S(=O)(=O)N1CCCC(C(=O)NC(C)c2ccccc2)C1 (stereo not given)	?	-20.2%	12.6%	1.78µM*	?	?	Flu PR8 replic=7.66
CNc1oc(-c2ccccc2Cl)nc1P(=O)(c1ccccc1)c1ccccc1	?	6.6%	-0.9%	-1.9%	?	/
SMILES	Pf growth 96h	AMA1-RON2 inh	Sm TGR inh	NS1 function inh	Pf growth 48h	NS1 inh valid	others
Cn1c(=O)n(-c2ccccc2)c(=O)c2c3c(sc21)COC(C)(C)C3	/	0.5%	0.2%	8.91µM*	8.3%	9.1
COc1ccc(C(=O)Nc2c(N)nc(SCC(=O)Nc3ccc(NC(C)=O)cc3)[nH]c2=O)cc1OC	10.4µM*	-13.6%	-3.9%	22.4µM*	-25.4%	21.1
COc1cccc(NC(=O)CC2S/C(=N\S(=O)(=O)c3ccccc3)N(c3ccccc3)C2=O)c1 (stereo not given)	20.1%	2.0%	-13.8%	10µM*	24.3%	19.6
CCn1c(CCCNC(=O)c2ccco2)nc2ccccc21	13.4%	-0.4%	3.4%	?	-25.3%	/
CCOC(=O)c1c(-c2ccco2)csc1N	/	-3.7%	?	1.26µM*	0.0%	?
CCOc1ccccc1NC(=O)Cn1nnc2sc3c(c2c1=O)CCC(C(C)(C)C)C3 (stereo not given)	/	/	4.6%	/	/	/
O=C1OC(NCc2cccnc2)(c2ccc(Cl)cc2)c2ccccc21 (stereo not given)	20.2%	-7.7%	-14.0%	-2.2%	?	/
COC(=O)[C@@]1(Cc2ccc(F)cc2)[C@H]2c3cc(C(=O)N4CCCC4)n(CCc4c[nH]c5ccc(OC)cc45)c3C[C@H]2CN1C(=O)c1ccccc1	1.04µM*	/	-18.4%	12.6µM*	?	15.7
COc1ccc(CNC(=O)CCCCCn2c(SCC#N)nc3cc4c(cc3c2=O)OCO4)cc1	1.3%	-15.4%	31.2%	11.2µM*	?	-16.2
Cc1ccccc1NC(=O)c1ccc(F)c(S(=O)(=O)N2CCN(c3ccccc3F)CC2)c1	/	/	-2.9%	/	/	/
COc1ccc(S(=O)(=O)N2CCCCC2)cc1NS(=O)(=O)c1cc(Cl)ccc1Cl	-0.8%	-2.6%	0.7%	22.4µM*	-1.8%	48.7	Flu PR8 replic=8.5
CC1(N(O)/C=C2\C=CC=CC2=O)CCCCC1=O (stereo not given)	20.6%	2.7%	17.9%	4.5%	42.7%	/
